Compound activity deposited in PubChem BioAssay by several laboratories.
Rows were chosen to be rich in hits. Some 1.6% of all compounds tested hit in one or more screens of this group.
PABP polyA inh: PABP-poly(A) binding inhibition. P11940. PABP-poly(A) RNA binding, fluorescence polarization. inhibition, % at 35 µM. hit rate 1% among 290,000. AID 2014;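 also: calls also rest on retests at 20 µM and on dose response follow-up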
Target sequence (P11940 whole entry, looked up): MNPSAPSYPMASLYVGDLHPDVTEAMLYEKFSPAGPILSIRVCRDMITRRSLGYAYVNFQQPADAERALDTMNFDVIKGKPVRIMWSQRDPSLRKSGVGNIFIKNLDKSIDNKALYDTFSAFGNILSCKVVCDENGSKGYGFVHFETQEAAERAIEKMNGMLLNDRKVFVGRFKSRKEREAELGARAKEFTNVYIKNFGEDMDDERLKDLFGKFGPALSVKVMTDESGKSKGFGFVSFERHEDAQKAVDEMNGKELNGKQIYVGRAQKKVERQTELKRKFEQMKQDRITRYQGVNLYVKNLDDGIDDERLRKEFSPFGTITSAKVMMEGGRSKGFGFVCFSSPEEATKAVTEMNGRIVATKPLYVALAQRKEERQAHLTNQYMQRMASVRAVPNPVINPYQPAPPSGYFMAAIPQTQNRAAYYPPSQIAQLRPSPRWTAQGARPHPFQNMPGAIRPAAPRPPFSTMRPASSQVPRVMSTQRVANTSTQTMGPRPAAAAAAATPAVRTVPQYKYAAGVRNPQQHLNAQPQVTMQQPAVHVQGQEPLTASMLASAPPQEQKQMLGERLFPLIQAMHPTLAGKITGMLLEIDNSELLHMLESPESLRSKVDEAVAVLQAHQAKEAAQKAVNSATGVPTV
eIF4H inh: inhibitors of RNA binding by human eIF4H; hit rate 0.94% among 290,000; Q15056; eIF4H fluorescence polarization binding assay; inhibition, % at 35 µM;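 also: calls also rest on retests at 20 µM and on dose response follow-up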
PABP1 MLLE inh: blocks PAM2 peptide binding to the PABP1 MLLE domain. P11940. GST-MLLE / FITC-PAM2 fluorescence polarization. inhibition, % at 20 µM. hit rate 0.36% among 360,000. AID 588489; in the data active = inhibition above about 35%, passing the limit was not always enough;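 also: plate controls were DMSO wells with GST-MLLE for no effect and wells lacking GST-MLLE protein for full effect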
PERK inhibitor: blocks human PERK kinase | Q9NZJ5 | CHO PERK-DD fusion, SEAP luminescence translation reporter | inhibition, % at 5.6 µM | hit rate 0.17% among 220,000;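 active = inhibition above the mean inhibition of all tested compounds plus 3 SD, set separately per screening campaign, cut at about 2.9% in these data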;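 also: PERK kinase domain activated by AP20187 dimerizer at 100 nM; 0% = DMSO with dimerizer and 100% = rapamycin at 8.4 µM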
eIF4E 4G PPI: blocks eIF4E binding to eIF4G | inhibition, % at 21.7 µM | hit rate 0.37% among 220,000 | TR-FRET eIF4E-eIF4GI(517-606) binding, 2 h | P63073+Q04637 | AID 782;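 active = inhibition above about 30%, limit read from the data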;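 also: 0% = full FRET control wells and 100% = background wells lacking eIF4GI fragment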
Active calls of the source: *; ? = inconclusive; nt = no result shown; [ ] = another dose, or the depositor's remark. Unless noted, no rule for the calls is given here.

SMILES | PABP polyA inh | eIF4H inh | PABP1 MLLE inh | PERK inhibitor | eIF4E 4G PPI
Cc1nonc1OCCNCc1c(C(=O)N(C)C)nc2ccc(Cl)cn12 | 62* | 87* | -1 | 0 | 2
Cc1ccccc1Cn1c(NC2CCCC2)nc2c1c(=O)[nH]c(=O)n2C | 2 | -9 | -3 | nt | nt
COc1ccc(C(=O)Nc2ccc3nc(N4CCN(C)CC4)cc(C)c3c2)c(OC)c1 | 8 | -8 | -2 | nt | nt
Cc1cc2cc(CNC(=O)c3cccc([N+](=O)[O-])c3)ccc2n1C | 4 | 46 | -14 | 0 | 5
O=C(NCc1csc2ccc(Cl)cc12)Nc1ccccc1 | 2 | -8 | 4 | -1 | 4
CC(=O)N1c2ccc(S(=O)(=O)N3CCCC3C(=O)Nc3ccc(C)cc3)cc2CC1C (stereo unspecified) | 12* | 54 | 3 | nt | nt
CN(CCC#N)c1ccc(C=C(C#N)c2ccc(Br)cc2)cc1 | nt | nt | -27 | nt | nt
O=c1[nH]ncc(NCc2ccc(Cl)cc2)c1Cl | 53* | 0 | -10 | 0 | -2
CCn1c2ccccc2c2nnc(SCc3ccc(C(=O)OC)o3)nc21 | -2 | -3 | 41* | 0 | 1
CC1CCc2nc(N)c(C#N)c(-c3cccn3C)c2C1 (stereo unspecified) | 111* | 97* | -27 | -1 | 1
Cc1ccc(NC(=O)Cn2cccc2)cc1C | 10 | 22 | 4 | 0 | 0
Cc1cc(-n2c(=O)c(C#N)cc3c(=O)n4ccccc4nc32)no1 | 120* | 104* | 12 | 0 | -19
CC1=C(C(=O)OCc2ccccc2)C(c2ccc(Cl)cc2)NC(=O)N1CCCCCC(=O)O (stereo unspecified) | -7 | 1 | -10 | 0 | 2
COC(=O)c1scc2c(=O)cc(C(F)(F)F)[nH]c12 | 36 | 48 | 56* | 0 | -2
Cc1cc(C)n(-c2nnc(NC(C)(C)C)nn2)n1 | 0 | -13 | -21 | 0 | 0
COCCN1CCc2[nH]c(=S)[nH]c(=O)c2C1 | 0 | -8 | 40 | 0 | -3
CC1(C)c2cc(Cl)ccc2-n2c1cc(O)c(-c1ccccc1)c2=O | -2 | -5 | -10 | 0 | 70*
Cc1ccccc1NC(=O)CSc1nnc(-c2ccco2)c(-c2ccco2)n1 | 69* | 99* | 21 | 1 | 14
O=C(NC(=S)NC1CCSC1=O)c1ccc([N+](=O)[O-])cc1 (stereo unspecified) | 6 | 1 | 48* | nt | nt
CCOC(=O)C1CCN(Cc2nc3ccc([N+](=O)[O-])cc3c(=O)n2-c2ccc(OC)cc2OC)CC1 | -3 | 9 | -17 | 0 | -2
O=C1NC(c2ccc(Br)cc2)Nc2sc3c(c21)CCC3 (stereo unspecified) | 66* | 103* | -4 | 0 | 8
CC(C)CCOC(=O)C(C)Sc1n[nH]c(=O)[nH]c1=O (stereo unspecified) | 1 | -3 | 9 | 2 | 1
CCC(C)NC(=O)C1c2ccccc2C(=O)N1Cc1cc(OC)ccc1OC (stereo unspecified) | 0 | -2 | -2 | -1 | 0
CCOC(=O)C(CC)(CC)C(=O)/C=C/c1ccc(Br)cc1 | -7 | -1 | 8 | 3.2* | -9
O=C(NC(=S)NNC(=O)c1ccccc1O)c1ccc([N+](=O)[O-])cc1 | -12 | 3 | 41* | nt | nt
SMILES | PABP polyA inh | eIF4H inh | PABP1 MLLE inh | PERK inhibitor | eIF4E 4G PPI
Nc1cc(Nc2ccc(Br)cc2)nc(N)n1 | 30 | 49 | 43* | 3 | 5
O=C(c1ccc(=O)oc1)N1CCOCC1 | 66* | 88* | 3 | 1 | 21
N#Cc1c(-c2cccc(Br)c2)cc(-c2ccco2)[nH]c1=O | -5 | 76 | -3 | 0 | 7
COc1ccc(-c2c[n+]3c(n2-c2ccccc2)CCCCC3)cc1 | 54* | ? | 0 | 1 | -3
CCC1=C/C(=C/N(C)c2ccccc2)C(=O)S1 | 80* | 53* | 31 | 1 | -18
c1cc2c3c(cccc3c1)NC1(CCCC1)N2 | nt | nt | 43* | nt | nt
O=C1ON=C(c2ccccc2[N+](=O)[O-])/C1=C/c1cccc([N+](=O)[O-])c1O | nt | nt | -112 | nt | nt
N#Cc1c(N2CCCC(O)C2)nc(N)c2c(N)nc3c(c12)CC(=O)N3C12CC3CC(CC(C3)C1)C2 (stereo unspecified) | 62* | 91* | -42 | 1 | 0
CC(NC(=O)c1ccc(N2CCCC2)c([N+](=O)[O-])c1)c1ccc(S(N)(=O)=O)cc1 (stereo unspecified) | 3 | -8 | -6 | nt | nt
CC(=O)N(C)[C@H]1C[C@@H](c2ccccc2)N(C(C)=O)C[C@H]1CO | nt | nt | 3 | nt | nt
COc1ccc(C(N)CCc2ccco2)cc1 (stereo unspecified) | 24* | 50* | -35 | -1 | -1
Cn1c(Cc2c[nH]c3ccccc23)n[nH]c1=S | 70 | 6.5* | -18 | 1 | -3
